Compounds without any hit were thinned out: in the full panel of roughly 83,000, 20% have a hit.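 Cell lines were cultured in 96-well plates, exposed to a single compound concentration, and assessed for percent growth 48 hours later.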 Active and inactive are the calls of the source. How the source made its calls: active means growth percent below 10; inactive means the rest.
Assays:
Test in all cases: NCI-60 one-dose screen, 48 h (100 = growth as untreated, 0 = no growth, -100 = all killed)
Conditions in all cases: 10 µM unless noted
DU-145 prostate = tested on: DU-145 prostate
K-562 leukemia = tested on: K-562 leukemia
MALME-3M melanoma = tested on: MALME-3M melanoma
MDA-MB-231 breast = tested on: MDA-MB-231 breast
RXF 393 renal = tested on: RXF 393 renal
SF-268 CNS = tested on: SF-268 CNS
SF-295 CNS = tested on: SF-295 CNS
SF-539 CNS = tested on: SF-539 CNS
UACC-257 melanoma = tested on: UACC-257 melanoma
M14 melanoma = tested on: M14 melanoma
HCT-15 colon = tested on: HCT-15 colon
HT29 colon = tested on: HT29 colon
SNB-75 CNS = tested on: SNB-75 CNS
SNB-19 CNS = tested on: SNB-19 CNS
U251 CNS = tested on: U251 CNS
PC-3 prostate = tested on: PC-3 prostate
SK-MEL-5 melanoma = tested on: SK-MEL-5 melanoma
UACC-62 melanoma = tested on: UACC-62 melanoma
LOX IMVI melanoma = tested on: LOX IMVI melanoma
SK-MEL-28 melanoma = tested on: SK-MEL-28 melanoma

Measured: growth

COC(=O)[C@]12CC[C@@H](C)[C@H](C)[C@@H]1C1=CC[C@@H]3[C@@]4(C)C(C=O)=C[C@@](C)(COC(C)=O)[C@@H]4C(=O)C[C@@]3(C)[C@]1(C)CC2
inactive: DU-145 prostate 42.6% | K-562 leukemia 24.3% | MALME-3M melanoma 65.7% | MDA-MB-231 breast 46.8% | RXF 393 renal 55.8% | SF-268 CNS 42.2% | SF-295 CNS 32.1% | SF-539 CNS 53.7% | UACC-257 melanoma 37.8% | M14 melanoma 19.5% | HCT-15 colon 21.5% | HT29 colon 23.8% | SNB-75 CNS 33.5% | SNB-19 CNS 37.4% | U251 CNS 27.1% | PC-3 prostate 13.3% | SK-MEL-5 melanoma 51.9% | UACC-62 melanoma 42.1% | LOX IMVI melanoma 33.5% | SK-MEL-28 melanoma 65.5%

COc1ccc(OC)c(-c2c(C#N)c(-c3ccc(Cl)cc3)nc3c2c(-c2ccccc2)nn3-c2ccccc2)c1
inactive: DU-145 prostate 99.1% | K-562 leukemia 97.7% | MALME-3M melanoma 101% | MDA-MB-231 breast 101% | RXF 393 renal 101% | SF-268 CNS 96% | SF-295 CNS 109% | SF-539 CNS 98.8% | UACC-257 melanoma 100% | M14 melanoma 101% | HCT-15 colon 105% | HT29 colon 109% | SNB-75 CNS 85.1% | SNB-19 CNS 100% | U251 CNS 98.7% | PC-3 prostate 92% | SK-MEL-5 melanoma 110% | UACC-62 melanoma 90.7% | LOX IMVI melanoma 94.4% | SK-MEL-28 melanoma 105%

CCOc1ccccc1-c1cc(-c2cccs2)c(C#N)c(=O)[nH]1
inactive: DU-145 prostate 111% | K-562 leukemia 48.6% | MALME-3M melanoma 84.9% | MDA-MB-231 breast 89% | RXF 393 renal 79.6% | SF-268 CNS 92.5% | SF-295 CNS 93.6% | SF-539 CNS 87.3% | UACC-257 melanoma 101% | M14 melanoma 85.1% | HCT-15 colon 56.8% | HT29 colon 120% | SNB-75 CNS 45.8% | SNB-19 CNS 86.1% | U251 CNS 88.6% | PC-3 prostate 84.5% | SK-MEL-5 melanoma 85.8% | UACC-62 melanoma 63.7% | LOX IMVI melanoma 86.6% | SK-MEL-28 melanoma 94.6%

CC(C)=C[C@@H]1c2c(c3ccccc3n(C)c2=O)O[C@H]2c3c(c4ccccc4n(C)c3=O)OC(C)(C)[C@@H]12
inactive: DU-145 prostate 106% | K-562 leukemia 56.1% | MALME-3M melanoma 99.4% | MDA-MB-231 breast 85.8% | RXF 393 renal 88.9% | SF-268 CNS 86.1% | SF-295 CNS 65.5% | SF-539 CNS 81.2% | UACC-257 melanoma 82.2% | M14 melanoma 98.9% | HCT-15 colon 65.4% | HT29 colon 77.9% | SNB-75 CNS 60.6% | SNB-19 CNS 99.2% | U251 CNS 84.5% | SK-MEL-5 melanoma 61.5% | UACC-62 melanoma 65.6% | LOX IMVI melanoma 67% | SK-MEL-28 melanoma 104%
active: PC-3 prostate 6.54%

Cc1cc(NCc2cc(Nc3ccnc4cc(Cl)ccc34)ccc2F)nc(N2CCN(C)CC2)n1
active: K-562 leukemia -37.2% | MALME-3M melanoma -68.3% | MDA-MB-231 breast -43.9% | RXF 393 renal -27.1% | SF-295 CNS -60.9% | SF-539 CNS -75.3% | UACC-257 melanoma -59.7% | M14 melanoma -73.1% | HCT-15 colon -42.9% | HT29 colon -24.5% | SNB-75 CNS -50.9% | U251 CNS -28.2% | SK-MEL-5 melanoma -98% | UACC-62 melanoma -63.8% | LOX IMVI melanoma -86.6% | SK-MEL-28 melanoma -70%
inactive: DU-145 prostate 23.4% | SF-268 CNS 12.6% | SNB-19 CNS 29.7% | PC-3 prostate 21.5%

CCN1C(=O)N(CC)C2Nn3c(s/c(=C\c4cccc([N+](=O)[O-])c4)c3=O)=NC21 (stereo not given)
inactive: DU-145 prostate 30.5% | K-562 leukemia 19.9% | MALME-3M melanoma 57.8% | MDA-MB-231 breast 30.7% | RXF 393 renal 25.4% | SF-268 CNS 63.9% | SF-295 CNS 31% | SF-539 CNS 12.8% | UACC-257 melanoma 77.5% | M14 melanoma 22.2% | HCT-15 colon 31.8% | HT29 colon 74.9% | SNB-75 CNS 20% | SNB-19 CNS 53.3% | U251 CNS 33.5% | PC-3 prostate 35.8% | SK-MEL-5 melanoma 31.8% | UACC-62 melanoma 47% | LOX IMVI melanoma 56.4% | SK-MEL-28 melanoma 57.3%

CC(=O)c1nc(Nc2ccc(C)cc2)sc1C
inactive: DU-145 prostate 102% | K-562 leukemia 97.6% | MALME-3M melanoma 113% | MDA-MB-231 breast 91.3% | RXF 393 renal 96.2% | SF-268 CNS 91% | SF-295 CNS 104% | SF-539 CNS 101% | UACC-257 melanoma 92.1% | M14 melanoma 97.1% | HCT-15 colon 94.1% | HT29 colon 105% | SNB-75 CNS 75% | SNB-19 CNS 93.1% | U251 CNS 95.8% | PC-3 prostate 93.1% | SK-MEL-5 melanoma 98.6% | UACC-62 melanoma 98.6% | LOX IMVI melanoma 100% | SK-MEL-28 melanoma 95.2%

Cc1cc(C)c(-c2c(C)cc(C)cc2CBr)c(CBr)c1
inactive: DU-145 prostate 94.9% | K-562 leukemia 67.7% | MALME-3M melanoma 73.5% | MDA-MB-231 breast 97.9% | RXF 393 renal 14.8% | SF-268 CNS 74.2% | SF-295 CNS 84.7% | SF-539 CNS 96.4% | UACC-257 melanoma 73.9% | M14 melanoma 72.5% | HCT-15 colon 80.6% | HT29 colon 86.3% | SNB-75 CNS 92.3% | SNB-19 CNS 86.2% | U251 CNS 73% | PC-3 prostate 78.4% | SK-MEL-5 melanoma 77.6% | UACC-62 melanoma 70.9% | LOX IMVI melanoma 53% | SK-MEL-28 melanoma 86.9%

O=c1c2c3c(sc2n2c(-c4cc(-c5ccccc5)nn4-c4ccccc4)nnc2n1Cc1ccccc1)CCCC3
inactive: DU-145 prostate 107% | K-562 leukemia 27.1% | MALME-3M melanoma 123% | MDA-MB-231 breast 94.2% | RXF 393 renal 90% | SF-268 CNS 89.2% | SF-539 CNS 112% | UACC-257 melanoma 106% | M14 melanoma 92.4% | HCT-15 colon 91.3% | HT29 colon 88.6% | SNB-75 CNS 92.3% | SNB-19 CNS 89.6% | U251 CNS 70.3% | PC-3 prostate 69.1% | SK-MEL-5 melanoma 129% | UACC-62 melanoma 103% | LOX IMVI melanoma 92.9% | SK-MEL-28 melanoma 111%
active: SF-295 CNS 5.76%

Cc1c(Cl)cc(-n2c(=O)c3ccccc3c3ccccc3c2=O)cc1Cl
inactive: DU-145 prostate 121% | K-562 leukemia 106% | MALME-3M melanoma 90.5% | MDA-MB-231 breast 84.2% | RXF 393 renal 123% | SF-268 CNS 105% | SF-295 CNS 102% | SF-539 CNS 110% | UACC-257 melanoma 104% | M14 melanoma 93% | HCT-15 colon 110% | HT29 colon 103% | SNB-75 CNS 89.9% | SNB-19 CNS 104% | U251 CNS 102% | PC-3 prostate 82% | SK-MEL-5 melanoma 107% | UACC-62 melanoma 92.6% | LOX IMVI melanoma 95.2% | SK-MEL-28 melanoma 117%

Cc1ccc2nc(NC(=O)CSc3nc(Nc4ccc([N+](=O)[O-])cc4)c(C#N)c(-c4ccccc4)n3)sc2c1
inactive: DU-145 prostate 104% | K-562 leukemia 87.6% | MALME-3M melanoma 110% | MDA-MB-231 breast 93.7% | RXF 393 renal 92.7% | SF-268 CNS 93.7% | SF-295 CNS 95.6% | SF-539 CNS 92.8% | UACC-257 melanoma 105% | M14 melanoma 114% | HCT-15 colon 93.6% | HT29 colon 96.7% | SNB-75 CNS 85.6% | SNB-19 CNS 93.9% | U251 CNS 93.2% | PC-3 prostate 93.8% | SK-MEL-5 melanoma 98% | UACC-62 melanoma 86% | LOX IMVI melanoma 96.7% | SK-MEL-28 melanoma 109%

Cc1cc(NCc2cc(Nc3ccnc4cc(Cl)ccc34)ccc2F)nc(Cl)n1
inactive: DU-145 prostate 60% | K-562 leukemia 19.8% | MALME-3M melanoma 76.8% | MDA-MB-231 breast 43.5% | RXF 393 renal 62.9% | SF-268 CNS 72.2% | SF-295 CNS 34.2% | SF-539 CNS 73.3% | UACC-257 melanoma 35.7% | M14 melanoma 38.7% | HCT-15 colon 27% | HT29 colon 28.1% | SNB-75 CNS 71.5% | SNB-19 CNS 58.3% | U251 CNS 44.8% | PC-3 prostate 34.9% | UACC-62 melanoma 45.2% | LOX IMVI melanoma 34.9% | SK-MEL-28 melanoma 72.1%
active: SK-MEL-5 melanoma 3.73%

CN(C)CCNc1nc2ccccc2c2c1c1c(n2Cc2ccccc2)-c2ccccc2C1=O
active: DU-145 prostate -100% | K-562 leukemia -57.9% | MALME-3M melanoma -59% | MDA-MB-231 breast -79.8% | RXF 393 renal -65.5% | SF-268 CNS -81.9% | SF-295 CNS -77.3% | SF-539 CNS -91.3% | UACC-257 melanoma -85.3% | M14 melanoma -81.8% | HCT-15 colon -88.2% | HT29 colon -100% | SNB-75 CNS -96.1% | SNB-19 CNS -86.3% | U251 CNS -95.9% | PC-3 prostate -88.6% | SK-MEL-5 melanoma -100% | UACC-62 melanoma -94.1% | LOX IMVI melanoma -96.2% | SK-MEL-28 melanoma -100%

Cn1c2c(c3ccc(Cl)c(Cl)c31)C(C#N)C1(CCNCC1)NC2=O (stereo not given)
inactive: DU-145 prostate 69.1% | K-562 leukemia 26.1% | MALME-3M melanoma 58.1% | MDA-MB-231 breast 42.2% | RXF 393 renal 25.9% | SF-268 CNS 48.6% | SF-295 CNS 58.3% | SF-539 CNS 56.8% | UACC-257 melanoma 39.9% | M14 melanoma 16.1% | HCT-15 colon 47.2% | SNB-75 CNS 22.2% | SNB-19 CNS 57.2% | U251 CNS 47.7% | PC-3 prostate 20.5% | SK-MEL-5 melanoma 59.6% | LOX IMVI melanoma 14.2%
active: HT29 colon 9.42% | UACC-62 melanoma -46.5% | SK-MEL-28 melanoma -81.4%

O=C1/C(=C/c2ccccc2)CCc2nc3ccccc3c(/C=C/c3ccc(Cl)cc3)c21
inactive: DU-145 prostate 98.1% | K-562 leukemia 82% | MALME-3M melanoma 105% | MDA-MB-231 breast 86.6% | RXF 393 renal 96.3% | SF-268 CNS 87.5% | SF-295 CNS 96.3% | SF-539 CNS 99.3% | UACC-257 melanoma 82.8% | M14 melanoma 86.6% | HCT-15 colon 69.4% | HT29 colon 81.3% | SNB-75 CNS 76.5% | SNB-19 CNS 96.3% | U251 CNS 93.2% | PC-3 prostate 79.6% | SK-MEL-5 melanoma 89.8% | UACC-62 melanoma 73% | LOX IMVI melanoma 84.7% | SK-MEL-28 melanoma 91.8%
